# Several values for one entry are separate records, joined by “and”; a condition that tells them apart may be missing. Equal entries are not always repeated. Records with an inconclusive call do not appear. For some assays here: Results with a measured potency or affinity are listed apart. Activity calls are given as the source filed them. Unless noted, how the calls were made is not given here.
# What was measured:
# [1] = P. berghei load reduction in hepatocytes – cell-based, HepG2, luciferase luminescence, HepG2 viability, primary screen (AID 624349; in the data active means parasite load remaining mostly below about 12%, no sharp cut-off; inactive means mostly above about 10%;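 further: 100% = mean of DMSO negative control wells on the same plate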); conditions: P. berghei liver stage in HepG2, luciferase luminescence, concentration not given here; parasite load remaining: stronger effect = lower value; viability: measured here: HepG2 viability without parasites
# [2] = target: 6-phosphogluconate dehydrogenase, decarboxylating (Homo sapiens) (UniProt P52209); assay: inhibition of human phosphogluconate dehydrogenase – biochemical, recombinant enzyme, NADPH absorbance, primary screen (AID 1159550;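 active means at least 20% inhibition of 6-phosphogluconate dehydrogenase activity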); conditions: recombinant 6PGD, NADPH absorbance 341 nm; at 10 µM; stronger effect = higher value
# [3] = test system: Aerobactin synthetase IucA (Klebsiella pneumoniae hvKP1); assay: IucA enzyme inhibition, primary screen, biochemical, Spectrum library (AID 1346200); conditions: malachite green pyrophosphate, A620, at 8 µM, stronger effect = lower value;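 further: 100% = wells without compound and 0% = wells lacking enzyme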
# [4] = target: Mitogen-activated protein kinase 7 (Homo sapiens) (UniProt Q13164); assay: Gal4-ERK5 driven luciferase induction – cell-based, HTS, primary screen (AID 1508626;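 active means luciferase signal above three times the same-plate solvent-only control wells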;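 further: luciferase driven by Gal4-ERK5 fusion binding five Gal4 sites before minimal TATA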); conditions: HeLa Gal4-ERK5 transactivation, 18 h, at 5 µM, stronger effect = higher value
# [5] = viability loss in pontine glioma line – cell-based, SU-DIPG-XVII, MIPE5.0, CellTiter-Glo, qHTS, dose response (AID 1347060; cut-off not given, nearly all actives have AC50 up to about 26 µM); conditions: CellTiter-Glo ATP luminescence
# [6] = viability loss in pontine glioma line – cell-based, SU-DIPG-XIII, MIPE4.0, CellTiter-Glo, qHTS, dose response (AID 1347061; cut-off not given, nearly all actives have AC50 up to about 37 µM;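 further: cells exposed to compound for 48 hours before readout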); conditions: CellTiter-Glo ATP luminescence
# [7] = viability loss in pontine glioma line – cell-based, JHH-DIPG-1, MIPE4.0, CellTiter-Glo, qHTS, dose response (AID 1347062; cut-off not given, nearly all actives have AC50 up to about 27 µM); conditions: JHH-DIPG-1 viability, CellTiter-Glo ATP luminescence
# [8] = viability loss in pontine glioma line – cell-based, SU-DIPG-IV, MIPE4.0, CellTiter-Glo, qHTS, dose response (AID 1347063; cut-off not given, nearly all actives have AC50 up to about 30 µM;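 further: compound exposure lasted 48 hours before the viability readout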); conditions: CellTiter-Glo ATP luminescence
# [9] = viability loss in pontine glioma line – cell-based, SU-DIPG-XIII, MIPE5.0, CellTiter-Glo, qHTS, dose response (AID 1347064; cut-off not given, nearly all actives have AC50 up to about 23 µM); conditions: CellTiter-Glo ATP luminescence
# [10] = viability loss in pontine glioma line – cell-based, SU-DIPG-XXV, MIPE5.0, CellTiter-Glo, qHTS, dose response (AID 1347065; cut-off not given, nearly all actives have AC50 up to about 26 µM;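 further: cells exposed to compound for 48 hours before ATP readout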); conditions: CellTiter-Glo ATP luminescence
# [11] = JHH-DIPG-1 glioma cell viability, MIPE5.0 library, CellTiter-Glo luminescence, qHTS (AID 1347067; cut-off not given, nearly all actives have AC50 up to about 26 µM;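 further: cells exposed to compound for 48 hours before readout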); conditions: JHH-DIPG-1 glioma viability, CellTiter-Glo ATP luminescence
# [12] = growth inhibition of DIPG cells – cell-based, MIPE5.0 library, qHTS (AID 1347068; cut-off not given, nearly all actives have IC50 up to about 30 µM); conditions: SU-DIPG-XXV viability
# [13] = viability loss with induced miR-34 in A549 – imaging, A549 dox-inducible miR-34, nuclei and caspase counts, primary screen (AID 1347080;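 active means compounds whose cell count with miR-34 switched on is under 0.7 times the count with it off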); conditions: A549 miR-34 inducible, Hoechst nuclei count, 48 h
# [14] = compounds altering HSF1 focus formation in cells – imaging, Selleck Cancer Library (AID 1347162; in the data active means plate-normalised HSF1 focus index below about 0.46); conditions: human cells, HSF1 nuclear foci imaging, at 10 µM; SSMD: measured here: HSF1 foci SSMD mean; cell count: measured here: cell number; plate-normalised HSF1 focus index: stronger effect = lower value
# [15] = MELAS cybrid and Rieske KO viability enhancers – cell-based, MELAS cybrids, Rieske KO mouse fibroblasts, CellTiter-Glo, primary screen (AID 1508586;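 active means mean z-score across replicates of 1.96 or higher in either the MELAS or the Rieske mutant cell line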;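 further: z relative to plate mean and SD of compound and empty wells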); conditions: low glucose
# [16] = target: NAD(+) hydrolase SARM1 (Homo sapiens) (UniProt Q6SZW1); assay: blocking NAD cleavage by SARM1 SAM-TIR – cell lysate, NAD-Glo luminescence (AID 1508614;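 active means compound whose remaining NAD level is above about 45 nM, limit read from the data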); conditions: SAM-TIR HEK293T lysate NADase, at 1 µM, stronger effect = higher value
# [17] = galactose survival enhancers in mitochondrial complex I cybrids – cell-based, galactose medium, ATP luminescence, primary screen (AID 1645843;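 active means z-score of at least 1.8 in each of two replicates, scored against plate mean and spread of sample wells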;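 further: positive z means more ATP and so rescue of galactose-driven cybrid death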); conditions: complex I mutant cybrid cells, 72 h, stronger effect = higher value
# [18] = signal quenchers or enhancers, Cy5 substrate/SSB – biochemical, NIH Clinical Collection, E. coli SSB, artefact control for HCV NS3 helicase inhibitor project (AID 743268); conditions: Cy5-oligo bound E. coli SSB, fluorescence interference
# [19] = test system: Hepatitis C virus NS3 helicase; assay: blockers of NS3h binding to DNA – biochemical, fluorescence polarization, NIH Clinical Collection, primary screen (AID 743270); conditions: NS3 helicase binding to Cy5-dT15 DNA, stronger effect = higher value, concentration not given here
# [20] = target: Single-stranded DNA-binding protein (Escherichia coli (strain K12)) (UniProt P0AGE0); assay: SSB-ssDNA binding inhibitors – biochemical, fluorescence polarization, NIH Clinical Collection, counter-screen for HCV NS3 helicase inhibitor project (AID 743271; in the data active means inhibition above about 28%); conditions: E. coli SSB-DNA binding, stronger effect = higher value, concentration not given here
# [21] = compounds distorting NS3 helicase fluorescence signal – biochemical, NIH Clinical Collection, artefact control for HCV NS3 helicase inhibitor project (AID 743272); conditions: fluorescence interference counterscreen, HCV NS3 helicase assay; stronger effect = lower value;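 further: HCV NS3 helicase with a Cy5 labelled single stranded DNA probe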
# [22] = growth inhibition of DIPG cells – cell-based, MIPE4.0 library, CellTiter-Glo luminescence, qHTS (AID 1347066; cut-off not given, nearly all actives have AC50 up to about 30 µM;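 further: cells exposed to compound for 48 hours before readout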); conditions: SU-DIPG-VI viability, CellTiter-Glo ATP luminescence
# [23] = blockers of polyQ-driven CASP3 activation – cell-based (AID 1583); conditions: polyglutamine-induced caspase-3 activation, cell assay; stronger effect = higher value;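 tested at 10 µM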
# [24] = yeast 75Q aggregation reduction – 75Q-TubU reporter (AID 1593); conditions: Yeast 75Q polyglutamine aggregation reporter
# [25] = restoration of touch response, mutant HTT neurons – whole organism, C. elegans mechanosensory neurons, N-terminal huntingtin (AID 1599); conditions: C. elegans polyQ-huntingtin mechanosensory neurons, stronger effect = higher value
# [26] = blockers of cytochrome c efflux from mitochondria – biochemical, purified mitochondria (AID 1603); conditions: stronger effect = lower value;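 further: mouse liver mitochondria challenged with calcium chloride; signal normalized to the plate average as 100%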
# [27] = polyglutamine aggregate formation blockers (AID 1604); conditions: polyglutamine-induced protein aggregation inhibition assay; stronger effect = higher value; tested at 2.5 µM
# [28] = glutamate transport activators, MN-1 cells, MN-1 cell line (AID 1612); conditions: MN-1 motor neuron cells, stronger effect = higher value;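 further: tested at 1 µM final; 0% = mean of DMSO vehicle wells on each plate; positive means more glutamate uptake than control and negative means less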
# [29] = 75Q-TubH aggregate inhibition, S. cerevisiae, yeast (AID 1616); conditions: S. cerevisiae 75Q-TubH polyglutamine aggregation suppression; stronger effect = higher value
# [30] = measured here: relative caspase fold change +Dox/-Dox
# [31] = measured here: total cells with miR-34 induction, stronger effect = lower value
# [32] = measured here: total cells without miR-34 induction
# [33] = MELAS cybrid survival, CellTiter-Glo 48 h, stronger effect = higher value
# [34] = Rieske KO mouse fibroblast survival, CellTiter-Glo 72 h
# 6-phosphogluconate dehydrogenase, decarboxylating (Homo sapiens), sequence (P52209 whole entry, looked up): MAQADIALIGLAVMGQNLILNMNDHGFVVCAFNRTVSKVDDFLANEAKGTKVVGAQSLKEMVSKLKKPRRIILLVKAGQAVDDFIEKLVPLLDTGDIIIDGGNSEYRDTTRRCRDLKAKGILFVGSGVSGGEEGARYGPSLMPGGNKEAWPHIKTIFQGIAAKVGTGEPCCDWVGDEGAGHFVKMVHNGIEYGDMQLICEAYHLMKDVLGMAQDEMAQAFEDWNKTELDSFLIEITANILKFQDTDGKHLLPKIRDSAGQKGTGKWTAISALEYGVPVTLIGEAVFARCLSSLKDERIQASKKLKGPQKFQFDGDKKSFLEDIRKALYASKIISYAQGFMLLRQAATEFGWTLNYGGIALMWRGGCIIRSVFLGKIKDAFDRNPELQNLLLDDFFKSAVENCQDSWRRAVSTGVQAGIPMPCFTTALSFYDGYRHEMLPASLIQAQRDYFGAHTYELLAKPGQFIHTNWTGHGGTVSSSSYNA
# Mitogen-activated protein kinase 7 (Homo sapiens), sequence (Q13164 whole entry, looked up, the tested form may be a part): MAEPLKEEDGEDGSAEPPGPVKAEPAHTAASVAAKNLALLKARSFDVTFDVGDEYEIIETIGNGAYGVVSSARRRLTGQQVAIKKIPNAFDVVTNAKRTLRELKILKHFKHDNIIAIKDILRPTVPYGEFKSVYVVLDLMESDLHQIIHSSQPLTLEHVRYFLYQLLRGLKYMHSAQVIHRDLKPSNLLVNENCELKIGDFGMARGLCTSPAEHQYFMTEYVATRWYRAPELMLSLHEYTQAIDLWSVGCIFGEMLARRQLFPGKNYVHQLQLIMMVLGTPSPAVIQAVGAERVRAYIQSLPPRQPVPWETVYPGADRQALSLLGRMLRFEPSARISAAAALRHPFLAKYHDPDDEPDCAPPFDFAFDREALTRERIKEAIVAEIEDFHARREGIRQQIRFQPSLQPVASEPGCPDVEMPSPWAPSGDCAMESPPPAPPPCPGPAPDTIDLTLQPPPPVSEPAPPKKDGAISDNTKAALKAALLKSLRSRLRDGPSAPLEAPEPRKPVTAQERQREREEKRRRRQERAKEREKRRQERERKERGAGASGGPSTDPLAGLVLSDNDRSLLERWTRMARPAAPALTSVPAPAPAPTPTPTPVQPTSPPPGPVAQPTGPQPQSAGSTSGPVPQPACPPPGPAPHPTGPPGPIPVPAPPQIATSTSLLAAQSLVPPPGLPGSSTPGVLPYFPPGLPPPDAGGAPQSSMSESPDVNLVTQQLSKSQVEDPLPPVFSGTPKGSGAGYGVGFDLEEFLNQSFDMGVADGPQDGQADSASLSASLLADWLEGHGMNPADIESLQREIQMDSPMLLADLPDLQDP
# NAD(+) hydrolase SARM1 (Homo sapiens), sequence (Q6SZW1 whole entry, looked up): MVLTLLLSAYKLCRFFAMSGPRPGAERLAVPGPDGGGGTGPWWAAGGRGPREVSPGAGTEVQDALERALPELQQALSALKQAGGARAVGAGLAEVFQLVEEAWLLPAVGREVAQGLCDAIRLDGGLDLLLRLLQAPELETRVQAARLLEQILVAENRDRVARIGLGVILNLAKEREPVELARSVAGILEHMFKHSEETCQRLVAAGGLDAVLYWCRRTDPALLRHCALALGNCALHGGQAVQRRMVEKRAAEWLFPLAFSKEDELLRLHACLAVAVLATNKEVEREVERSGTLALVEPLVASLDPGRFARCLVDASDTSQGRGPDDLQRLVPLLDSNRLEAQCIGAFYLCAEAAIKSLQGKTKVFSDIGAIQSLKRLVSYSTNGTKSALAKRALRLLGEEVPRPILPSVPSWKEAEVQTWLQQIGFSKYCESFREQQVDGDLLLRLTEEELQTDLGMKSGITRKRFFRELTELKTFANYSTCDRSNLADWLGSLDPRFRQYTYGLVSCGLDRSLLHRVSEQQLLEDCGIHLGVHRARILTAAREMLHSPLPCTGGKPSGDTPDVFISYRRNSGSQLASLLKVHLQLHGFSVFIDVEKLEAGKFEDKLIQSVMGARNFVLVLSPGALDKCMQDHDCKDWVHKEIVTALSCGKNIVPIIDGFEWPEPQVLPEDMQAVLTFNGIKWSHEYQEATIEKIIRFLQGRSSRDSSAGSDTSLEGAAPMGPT
smiles,measurement,setting,value
NNCc1ccccc1,parasite load remaining,[1],106% (inactive)
same,viability,[1],91.4%
same,inhibition,[2],9.93% (inactive)
same,activity remaining,[3],105% (inactive)
CC(C)Nc1nc(Cl)nc(NC(C)C)n1,inhibition,[2],-12% (inactive)
same,activity remaining,[3],111% (inactive)
same,luciferase signal,[4],52 AU (inactive)
C[C@]12CCC(=O)C(O)=C1CC[C@@H]1[C@@H]2CC[C@]2(C)C(=O)CC[C@@H]12,parasite load remaining,[1],20.3% (inactive)
same,viability,[1],80.5%
same,inhibition,[2],-18.3% (inactive)
same,outcome,[5],inactive
same,outcome,[6],inactive
same,outcome,[7],inactive
same,outcome,[8],inactive
same,outcome,[9],inactive
same,outcome,[10],inactive
same,outcome,[11],inactive
same,outcome,[12],inactive
same,fold change,[13]; stronger effect = lower value,0.801 (inactive)
same,fold change,[13]; [30],1.62
same,cell count,[13]; [31],8120
same,cell count,[13]; [32],10100
same,SSMD,[14],1.39
same,cell count,[14],6710
same,plate-normalised HSF1 focus index,[14],1.07 (inactive)
same,z-score,[15]; [33],1.07 (inactive) and 0.415 (inactive)
same,z-score,[15]; [34],-0.144 and -0.532
same,remaining NAD,[16],10 nM (inactive)
same,luciferase signal,[4],48 AU (inactive)
same,z-score,[17],0.27 (inactive)
N#Cc1c(Cl)cccc1Cl,inhibition,[2],-5.35% (inactive)
same,activity remaining,[3],93.8% (inactive)
same,luciferase signal,[4],52 AU (inactive)
C[C@]12CC[C@H]3[C@@H](CCC4=CC(=O)CC[C@@]43C)[C@@H]1CC[C@@H]2O,parasite load remaining,[1],61.8% (inactive)
same,viability,[1],72.2%
same,fluorescence ratio,[18],0.93 (inactive)
same,inhibition,[19],1.53% (inactive)
same,inhibition,[20],0.39% (inactive)
same,fluorescence ratio,[21],0.96 (inactive)
same,inhibition,[2],16.5% (inactive)
same,outcome,[6],inactive
same,outcome,[7],inactive
same,outcome,[8],inactive
same,outcome,[22],inactive
same,remaining NAD,[16],10 nM (inactive)
same,luciferase signal,[4],68 AU (inactive)
OCC(O)Cc1ccc2c(c1)OCO2 (stereo not given),inhibition,[2],11.1% (inactive)
same,activity remaining,[3],123% (inactive)
same,luciferase signal,[4],16 AU (inactive)
CC(=O)O[C@@H]1CC2C(C)(C)[C@H](O)C=C[C@]2(C)C2CC[C@]3(C)C(=CC(=O)O[C@H]3c3ccoc3)[C@@]21C (stereo not given in full),inhibition,[2],-4.71% (inactive)
same,activity remaining,[3],105% (inactive)
same,luciferase signal,[4],120 AU (inactive)
CCNc1nc(Cl)nc(NC(C)C)n1,inhibition,[2],7.64% (inactive)
same,activity remaining,[3],97.8% (inactive)
same,fold change,[13]; stronger effect = lower value,0.888 (inactive)
same,fold change,[13]; [30],0.465
same,cell count,[13]; [31],8110
same,cell count,[13]; [32],9140
same,z-score,[15]; [33],3.44 (active)
same,z-score,[15]; [34],-0.553
same,luciferase signal,[4],36 AU (inactive)
same,z-score,[17],0.59 (inactive)
COc1c2c(c(CC=C(C)C)c3oc(=O)c(-c4ccc(O)cc4)c(O)c13)OC(C)(C)C=C2,inhibition,[2],-5.17% (inactive)
same,activity remaining,[3],104% (inactive)
same,luciferase signal,[4],60 AU (inactive)
CCC(C)[C@H]1O[C@]2(C=C[C@@H]1C)C[C@@H]1C[C@@H](C/C=C(\C)[C@@H](OC3C[C@H](OC)C(O[C@H]4C[C@H](OC)[C@@H](O)[C@H](C)O4)[C@H](C)O3)[C@@H](C)/C=C/C=C3\CO[C@@H]4[C@H](O)C(C)=C[C@@H](C(=O)O1)[C@]34O)O2 (stereo not given in full),inhibition,[23],-42.7%
same,score,[24],1.47
same,rescue above control,[25],0
same,cytochrome c release ratio,[26],4.06
same,inhibition of aggregation,[27],43.1%
same,glutamate uptake change,[28],-28.6%
same,aggregation suppression score,[29],1.02
same,parasite load remaining,[1],83.1% (inactive) and 34.5% (inactive)
same,viability,[1],68% and 87%
same,inhibition,[2],-3.19% (inactive)
same,activity remaining,[3],106% (inactive)
same,fold change,[13]; stronger effect = lower value,1.11 (inactive)
same,fold change,[13]; [30],1.23
same,cell count,[13]; [31],3700
same,cell count,[13]; [32],3330

# — PubChem BioAssay
